# Only a selection was taken, and hits are over-represented in it overall.
# mcGAS MS inh: inhibitors of Mus musculus cyclic GMP-AMP synthase, initial high-throughput assay, cell-free, RapidFire MS. Q8C6L5. recombinant mouse cGAS, cGAMP by RapidFire MS. inhibition, % at 12.5 µM. 130,000 tested, 0.18% active. AID 1259397, 2018;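 active = inhibition of cGAS enzyme activity at or above 60%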;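 also: enzyme stimulated by 45 bp dsDNA with ATP and GTP substrates; cGAMP share of summed cGAMP plus half ATP and half GTP signals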
# * = called active by the depositor.
SMILES,mcGAS MS inh
O=C(c1ccco1)N1CCN(C(=O)c2ccc(Br)o2)CC1,-5
O=C1OC(/C=C/c2cccc(Cl)c2Cl)=NC/1=C/c1ccccc1[N+](=O)[O-],-14
Cc1nc2sc(C(=O)NCc3ccccc3F)c(C)c2c(=O)[nH]1,-6
COc1ccccc1CN(Cc1cccc(C)c1)C(=O)c1ccc(=O)n(C)c1,-11
O=C(NCCN1CCCCC1)c1cc(N2CCCN3CCC[C@H]3C2)ccn1,78*
CC(=O)N1CCCC(S(=O)(=O)N2CCN3CCCC3C2)C1 (configuration not stated),-5
CCNC(=O)C1(C)CCCN(CC(=O)c2ccc(Br)cc2)C1 (configuration not stated),-2
Cc1ccc(C2([N+](=O)[O-])C(=O)c3ccccc3C2=O)cc1,90*

# Screening results (PubChem)
